From PubChem BioAssay (Tox21)
Inconclusive results are not listed. Active and inactive are the calls of the source. Unless noted, calls come from the whole dose curve.

How the values were obtained:
[1] = biological target: Gonadotropin-releasing hormone receptor (Homo sapiens) (UniProt P30968); test: Human gonadotropin-releasing hormone receptor (GnRHR) small molecule agonists, calcium flux assay in GnRHR-HEK293 cells (AID 1920063); note: nearly all actives have a fitted effect of over 35% in size
Gonadotropin-releasing hormone receptor (Homo sapiens), sequence (P30968 whole entry, looked up): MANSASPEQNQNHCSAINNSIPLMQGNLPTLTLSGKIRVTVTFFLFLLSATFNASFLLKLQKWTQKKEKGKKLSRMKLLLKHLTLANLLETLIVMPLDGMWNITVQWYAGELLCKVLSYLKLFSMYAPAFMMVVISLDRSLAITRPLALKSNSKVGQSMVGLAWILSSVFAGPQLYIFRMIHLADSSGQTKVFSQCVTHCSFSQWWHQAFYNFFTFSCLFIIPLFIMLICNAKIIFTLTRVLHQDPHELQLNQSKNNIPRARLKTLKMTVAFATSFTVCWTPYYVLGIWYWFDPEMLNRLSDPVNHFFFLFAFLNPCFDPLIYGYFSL
Summary of the method: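 GnRHR-HEK293, 1500 cells/well, 18 h 37 C/5% CO2; Ca dye 1 h 37 C; cpd pinned (DMSO), agonist mode; kinetic FL 480/540, 3 min, 1 s reads; 15 conc, n=3.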

[2] = biological target: KiSS-1 receptor (Homo sapiens) (UniProt Q969F8); test: Human kisspeptin (KISS1R) small molecule agonists, calcium flux assay in KISS1R-HEK293 cells (AID 1920064; active = well fitted activation curve with a large enough effect in the repeat runs)
KiSS-1 receptor (Homo sapiens), sequence (Q969F8 whole entry, looked up): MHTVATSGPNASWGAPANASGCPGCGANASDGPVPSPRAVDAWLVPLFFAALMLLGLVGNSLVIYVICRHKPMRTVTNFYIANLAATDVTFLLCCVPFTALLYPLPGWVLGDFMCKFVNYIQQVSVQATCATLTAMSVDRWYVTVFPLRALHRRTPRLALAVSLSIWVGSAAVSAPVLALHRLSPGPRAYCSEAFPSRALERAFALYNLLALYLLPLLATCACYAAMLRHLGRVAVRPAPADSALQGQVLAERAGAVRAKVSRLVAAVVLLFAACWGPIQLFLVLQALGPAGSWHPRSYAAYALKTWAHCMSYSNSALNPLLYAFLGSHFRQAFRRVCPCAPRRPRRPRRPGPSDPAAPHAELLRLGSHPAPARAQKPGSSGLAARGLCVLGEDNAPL
Summary of the method: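 Stable human KISS1R HEK293 line; 18 h plating, 37 C/5% CO2; calcium dye 1 h 37 C; compound pin transfer; kinetic fluorescence Ex/Em 480/540, 3 min.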

[3] = p53 small molecule agonists, cell-based qHTS assay with human liver microsomes (AID 1963577);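 note: p53 response element beta-lactamase reporter cells with liver microsomes plus NADPH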
Summary of the method: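 16 h, 37 C exposure of p53RE-bla cells to compounds with human liver microsomes and NADPH (0.5 mg/mL final each); detection via LiveBLAzer mixture, 2 h dark at room temperature.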

[4] = p53 small molecule agonists, cell-based qHTS assay with rat liver microsomes (AID 1963578)
Summary of the method: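 With rat liver microsomes and NADPH present (0.5 mg/mL final each), p53RE-bla cells are treated with compound for 16 h at 37 C. LiveBLAzer detection mixture is then applied for 2 h at room temperature in the dark.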

[5] = p53 small molecule agonists, cell-based qHTS assay with human liver microsomes: qHTS cell viability counter screen (AID 1963579); note: nearly all actives have a fitted effect of over 45% in size
Summary of the method: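 In this multiplexed counter screen, the reporter plates were subsequently treated with CellTiter-Glo so that cell viability, reflected by luminescence, could be recorded for p53RE-bla cells dosed 16 h with compounds under microsomal activation (HLM and NADPH).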

[6] = p53 small molecule agonists, cell-based qHTS assay with rat liver microsomes: qHTS cell viability counter screen (AID 1963580); note: nearly all actives have a fitted effect of over 45% in size
Summary of the method: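 Viability is assessed in parallel with the p53 reporter read: HCT-116 p53RE-bla cells receive compounds plus rat microsomes and NADPH (0.5 mg/mL final apiece), incubate 16 h at 37 C, and then CellTiter-Glo luminescence is recorded.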

[7] = p53 small molecule agonists, cell-based qHTS assay (AID 1963582; active = well fitted activation curve with a large enough effect in the signal ratio in the repeat runs, not every such curve was filed as active; the % refers to the signal ratio; note: potency is the fitted concentration of half-maximal effect)
Summary of the method: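 Reporter line: p53RE-bla. Pre-incubation 5 h, 37 C, 5% CO2; compound (DMSO, pin tool) 16 h, 37 C; B/G FRET substrate 2 h RT; fluorescence intensity read.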

[8] = biological target: 5-hydroxytryptamine receptor 2A (Homo sapiens) (UniProt P28223); test: 5-hydroxytryptamine receptor 2A (HTR2A) small molecule antagonists, cell-based qHTS assay (AID 1963586); note: nearly all actives have a fitted effect of over 45% in size; note: potency is the fitted concentration of half-maximal effect
5-hydroxytryptamine receptor 2A (Homo sapiens), sequence (P28223 whole entry, looked up): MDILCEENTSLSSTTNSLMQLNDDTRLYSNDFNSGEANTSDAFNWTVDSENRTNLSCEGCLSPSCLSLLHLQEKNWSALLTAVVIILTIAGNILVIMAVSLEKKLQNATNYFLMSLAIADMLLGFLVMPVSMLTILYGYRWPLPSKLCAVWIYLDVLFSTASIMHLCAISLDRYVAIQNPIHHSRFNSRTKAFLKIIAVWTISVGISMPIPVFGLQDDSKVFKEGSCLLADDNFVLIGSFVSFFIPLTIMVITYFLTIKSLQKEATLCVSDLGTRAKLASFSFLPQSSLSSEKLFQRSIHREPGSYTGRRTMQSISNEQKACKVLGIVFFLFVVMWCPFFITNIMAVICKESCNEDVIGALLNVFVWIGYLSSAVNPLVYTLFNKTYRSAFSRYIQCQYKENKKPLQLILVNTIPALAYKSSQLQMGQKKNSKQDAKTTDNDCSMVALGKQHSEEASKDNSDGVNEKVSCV
Summary of the method: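 Antagonist-mode intracellular calcium assay: DOI (4 nM) added after 5 min compound pre-incubation at room temperature to dye-loaded HTR2A-CHO cells. Fluorescence followed for 3 min, sampled every second.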

[9] = biological target: 5-hydroxytryptamine receptor 2A (Homo sapiens) (UniProt P28223); test: 5-hydroxytryptamine receptor 2A (HTR2A) small molecule agonists, cell-based qHTS assay (AID 1963587); note: nearly all actives have a fitted effect of over 30% in size
Summary of the method: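 CHO cells stably expressing human HTR2A, plated 18 h, loaded with calcium dye 1 h at 37 C. Agonist mode: compounds added and intracellular calcium fluorescence recorded kinetically for 2 min at 1 sec intervals.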

[10] = biological target: Muscarinic acetylcholine receptor M1 (Homo sapiens) (UniProt P11229); test: Cholinergic receptor muscarinic 1 (CHRM1) small molecule antagonists, cell-based qHTS assay (AID 1963588); note: nearly all actives have a fitted effect of over 40% in size; note: potency is the fitted concentration of half-maximal effect
Muscarinic acetylcholine receptor M1 (Homo sapiens), sequence (P11229 whole entry, looked up): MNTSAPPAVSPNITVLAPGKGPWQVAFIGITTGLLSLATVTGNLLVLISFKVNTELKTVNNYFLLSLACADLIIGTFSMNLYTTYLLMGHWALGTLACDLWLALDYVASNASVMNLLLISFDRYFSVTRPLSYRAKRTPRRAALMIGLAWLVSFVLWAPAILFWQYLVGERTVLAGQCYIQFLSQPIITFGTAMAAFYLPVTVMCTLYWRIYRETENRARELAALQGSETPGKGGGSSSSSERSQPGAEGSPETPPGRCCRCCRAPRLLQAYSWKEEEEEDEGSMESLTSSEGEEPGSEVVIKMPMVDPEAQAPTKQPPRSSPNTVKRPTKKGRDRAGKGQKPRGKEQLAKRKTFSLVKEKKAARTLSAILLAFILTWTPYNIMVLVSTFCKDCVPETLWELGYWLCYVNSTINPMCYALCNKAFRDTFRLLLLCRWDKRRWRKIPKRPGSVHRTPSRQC
Summary of the method: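 CHRM1-CHO calcium-flux assay, antagonist mode. Cells were seeded 18 h, dye-loaded 1 h at 37 C and given compound for 5 min at RT, then acetylcholine was added at 50nM. FDSS fluorescence was read 3 min; 15 concentrations, three runs.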

[11] = biological target: Muscarinic acetylcholine receptor M1 (Homo sapiens) (UniProt P11229); test: Cholinergic receptor muscarinic 1 (CHRM1) small molecule agonists, cell-based qHTS assay (AID 1963589); note: nearly all actives have a fitted effect of over 35% in size
Summary of the method: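 Human M1 in stable CHO line; 18 h plating, 1 h dye load 37 C; cpd added (agonist mode); Ca2+ fluorescence kinetic read, 1 s intervals; 15 conc, 3 runs.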

[12] = cAMP Responsive Elements (CRE) small molecule agonists, cell-based qHTS assay (AID 1963590)
Summary of the method: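 HEK 293T CRE-bla, 2,000 cells/well, 18 h preincubation 37 C/5% CO2; cpds (DMSO) pinned, 3 h; LiveBLAzer B/G FRET substrate, 2 h RT.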

[13] = cAMP Responsive Elements (CRE) small molecule antagonists, cell-based qHTS assay (AID 1963591; active = well fitted inhibition curve with a large enough effect in the signal ratio in the repeat runs, not every such curve was filed as active; the % refers to the signal ratio)
Summary of the method: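 Beta-lactamase reporter read by FRET substrate (LiveBLAzer B/G) after 2 h at room temperature. CRE-bla HEK293T cells had received compound plus 0.25 uM (final) NKH477 for 3 h at 37 °C.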

[14] = biological target: Beta-2 adrenergic receptor (Homo sapiens) (UniProt P07550); test: Adrenergic beta2 receptor (ADRB2) small molecule antagonists, cell-based qHTS assay (AID 1963592); note: series mostly up to about 92 µM; nearly all actives have a fitted effect of over 50% in size
Beta-2 adrenergic receptor (Homo sapiens), sequence (P07550 whole entry, looked up): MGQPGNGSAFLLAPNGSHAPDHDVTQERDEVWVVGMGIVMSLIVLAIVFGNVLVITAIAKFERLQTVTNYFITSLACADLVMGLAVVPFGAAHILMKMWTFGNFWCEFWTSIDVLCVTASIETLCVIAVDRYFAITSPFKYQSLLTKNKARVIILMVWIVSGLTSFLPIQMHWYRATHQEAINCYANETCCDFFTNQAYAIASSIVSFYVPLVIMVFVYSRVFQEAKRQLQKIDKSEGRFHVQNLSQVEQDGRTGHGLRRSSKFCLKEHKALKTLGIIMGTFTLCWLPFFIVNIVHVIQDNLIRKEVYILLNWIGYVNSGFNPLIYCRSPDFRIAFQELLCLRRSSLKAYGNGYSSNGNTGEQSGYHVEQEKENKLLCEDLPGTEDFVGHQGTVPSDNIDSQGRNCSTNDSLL
Summary of the method: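 Cells (CHO, stable ADRB2 overexpression) incubated 18-20hr at 37C; compounds added from DMSO; agonist mix (1nM isoproterenol, 100uM IBMX, 25uM Ro-20-1724) added; 0.5hr RT; d2-cAMP and anti-cAMP-cryptate added; 1hr RT; 665/615 nm read.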

[15] = biological target: D(2) dopamine receptor (Homo sapiens) (UniProt P14416); test: Dopamine D2 receptor (DRD2) small molecule agonists, cell-based qHTS assay (AID 1963594); note: nearly all actives have a fitted effect of over 35% in size
D(2) dopamine receptor (Homo sapiens), sequence (P14416 whole entry, looked up): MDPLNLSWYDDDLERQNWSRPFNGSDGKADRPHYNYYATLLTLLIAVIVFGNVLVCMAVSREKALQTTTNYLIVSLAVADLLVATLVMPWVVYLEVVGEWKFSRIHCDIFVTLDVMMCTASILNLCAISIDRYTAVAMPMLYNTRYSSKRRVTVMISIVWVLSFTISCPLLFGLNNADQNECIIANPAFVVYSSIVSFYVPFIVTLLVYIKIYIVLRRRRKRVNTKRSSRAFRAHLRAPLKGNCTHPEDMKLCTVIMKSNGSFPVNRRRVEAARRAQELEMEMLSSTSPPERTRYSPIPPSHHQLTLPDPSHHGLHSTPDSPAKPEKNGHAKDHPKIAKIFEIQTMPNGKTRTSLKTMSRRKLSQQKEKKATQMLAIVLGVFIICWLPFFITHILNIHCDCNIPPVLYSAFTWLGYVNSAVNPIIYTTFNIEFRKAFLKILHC
Summary of the method: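 HEK293 cells stably expressing human DRD2, pre-treated with PDE inhibitor Ro20-1724 (0.1 mM final) and compound 10 min at room temperature, then stimulated with NKH477 (200nM […]) for 30 min. cAMP read by HTRF (665/620 nm).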

[16] = biological target: D(2) dopamine receptor (Homo sapiens) (UniProt P14416); test: Dopamine D2 receptor (DRD2) small molecule antagonists, cell-based qHTS assay (AID 1963595; active = well fitted inhibition curve with a large enough effect in the signal ratio in the repeat runs, with a control signal flat; the % refers to the signal ratio; note: potency is the fitted concentration of half-maximal effect)
Summary of the method: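 Stable D2 receptor HEK293 line, 24 h after seeding. Compound preincubated 10 min, then quinpirole (12 nM) with forskolin analogue NKH477 (200 nM), 30 min, room temperature. Detection by time-resolved FRET of cAMP.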

[17] = G protein-coupled receptor (GPCR) small molecule agonists, calcium flux assay: HEK293 wild type cell line counter screen (AID 1920065)
Summary of the method: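 Kinetic fluorescence at Ex/Em 480/540, recorded every second over 3 min, served as the read-out after compound addition. Each compound was tested at 15 concentrations in triplicate on cells pre-loaded with calcium dye for 1 h.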

[18] = biological target: Beta-2 adrenergic receptor (Homo sapiens) (UniProt P07550); test: Adrenergic beta2 receptor (ADRB2) small molecule agonists, cell-based qHTS assay (AID 1963593);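 note: CHO cells stably overexpressing human ADRB2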
Summary of the method: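 CHO cells stably over-expressing ADRB2 were plated overnight at 37C, then dosed with compounds plus a stimulation mix containing 100uM IBMX and 25uM Ro-20-1724 for 0.5hr at room temperature. cAMP was measured by HTRF competition, 1hr.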

[19] = p53 small molecule agonists, cell-based qHTS assay: qHTS cell viability counter screen (AID 1963581); note: nearly all actives have a fitted effect of over 45% in size; note: potency is the fitted concentration of half-maximal effect
Summary of the method: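 HCT-116 p53RE-bla cells, 4,000/well, plated 5 h before compound pin transfer; 16 h at 37 C; bla substrate 2 h RT; then CellTiter-Glo, 30 min RT, luminescence.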

Measured: Potency

CSc1cnc(C)cn1
inactive: [1] | [2] | [3] | [4] | [5] | [6] | [7] | [8] | [9] | [10] | [11] | [12] | [13] | [14] | [15] | [16]

CC1OC(=O)C(C)OC1=O (stereo unspecified)
inactive: [1] | [17] | [3] | [4] | [5] | [7] | [8] | [9] | [10] | [12] | [13] | [18] | [15] | [16]

CN1CCC(=C2c3ccccc3CCc3sccc32)CC1
inactive: [1] | [2] | [17] | [4] | [5] | [6] | [7] | [11] | [12] | [15]
active: [8] 0.0116 µM | [10] 0.0145 µM | [16] 11.9 µM

O=CC(=O)c1ccccc1
inactive: [1] | [2] | [17] | [3] | [5] | [6] | [19] | [7] | [8] | [10] | [11] | [12] | [14] | [16]

Cc1ccccc1C(=O)O
inactive: [1] | [2] | [17] | [3] | [5] | [6] | [19] | [7] | [8] | [9] | [10] | [11] | [12] | [13] | [15] | [16]

CC(C)=CCC1=C(O)c2ccccc2C(=O)C1=O
active: [19] 3.61 µM | [7] 4.06 µM
inactive: [1] | [2] | [17] | [4] | [6] | [8] | [10] | [11] | [15]

CCCC(C)C
inactive: [2] | [17] | [3] | [4] | [5] | [6] | [19] | [8] | [9] | [10] | [11] | [12] | [13] | [14] | [15] | [16]

Nc1c2c(nc3c1CCC3)CCCC2
inactive: [1] | [17] | [3] | [4] | [6] | [19] | [7] | [9] | [10] | [11] | [12] | [13] | [14] | [18] | [15] | [16]
